Measured values as given in PubChem BioAssay (EPA / NIEHS).
Activity calls are given as the source filed them. How the source made its calls: active means hit-call score of the fitted dose curve at least 0.9, where 1 is the maximum; inactive means score below 0.9.

How the values were obtained:
Details in all cases: mRNA level, 48 h; actives raise or lower the signal
[1] = read-out: Alkaline Phosphatase, Placental (ALPP) gene, ALPP (gene 250); assay: LTEA_HepaRG_ALPP: Life Technologies and Expression Analysis (LTEA) Assay for Alkaline Phosphatase, Placental (ALPP) gene using HepaRG (AID 2283468);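 on AC50: differentiated human HepaRG liver cells in serum-free induction medium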
Outline: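 ALPP transcript level, measured by qRT-PCR and normalized to three housekeeping genes (ACTB, GAPDH, POLR2A), after 48 h dosing of differentiated HepaRG in serum-free induction medium. Top concentration 100 uM with half-log dilutions (8 points, 0.5% DMSO, duplicates); bidirectional fitting relative to DMSO.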

[2] = read-out: Bcl-2 (BAD) gene, BAD (gene 572); assay: LTEA_HepaRG_BAD: Life Technologies and Expression Analysis (LTEA) Assay for Bcl-2 (BAD) gene using HepaRG (AID 2283469)
Outline: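 HepaRG, 48 h exposure, 8-pt half-log curve from 100 uM in 0.5% DMSO, duplicates. Readout: TaqMan qRT-PCR for BAD mRNA, housekeeping-normalised (ACTB/GAPDH/POLR2A); gain or loss fitted against DMSO baseline.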

[3] = read-out: Bcl-2 (BAX) gene, BAX (gene 581); assay: LTEA_HepaRG_BAX: Life Technologies and Expression Analysis (LTEA) Assay for Bcl-2 (BAX) gene using HepaRG (AID 2283470)
Outline: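 Gene expression measured by Fluidigm qRT-PCR with three housekeeping genes for normalisation. HepaRG cells, plated 48 h beforehand, treated 48 h at up to 100 uM (8-point, half-log) in 0.5% DMSO. Bidirectional fitting versus DMSO.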

[4] = read-out: adenosine kinase (ADK) gene, ADK (gene 132); assay: LTEA_HepaRG_ADK: Life Technologies and Expression Analysis (LTEA) Assay for adenosine kinase (ADK) gene using HepaRG (AID 2283471)
Outline: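 Following 48 h exposure of HepaRG cells in 0.5% DMSO (top concentration 100 uM, duplicate wells), ADK mRNA induction or suppression was measured by qRT-PCR, normalised to ACTB/GAPDH/POLR2A, and fitted bidirectionally relative to vehicle.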

[5] = read-out: Alpha-fetoprotein (AFP) gene, AFP (gene 174); assay: LTEA_HepaRG_AFP: Life Technologies and Expression Analysis (LTEA) Assay for Alpha-fetoprotein (AFP) gene using HepaRG (AID 2283472)
Outline: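 AFP transcript measured by TaqMan qRT-PCR with three housekeeping genes for normalization, after 48 h chemical treatment of HepaRG cells (top 100 uM, half-log steps, 0.5% DMSO). Gain or loss fitted against vehicle.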

[6] = read-out: Apolipoprotein A-V (APOA5) gene, APOA5 (gene 116519); assay: LTEA_HepaRG_APOA5: Life Technologies and Expression Analysis (LTEA) Assay for Apolipoprotein A-V (APOA5) gene using HepaRG (AID 2283474)
Outline: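 APOA5 transcript levels were quantified by qRT-PCR, normalized to three housekeeping genes, after 48 h chemical treatment of HepaRG cells (8 points, 100 uM maximum, half-log steps, 0.5% DMSO). Curves fitted in both directions against vehicle.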

[7] = read-out: Apoptosis regulator Bcl-2 (Homo sapiens) (UniProt P10415); assay: LTEA_HepaRG_BCL2: Life Technologies and Expression Analysis (LTEA) Assay for Bcl-2 gene using HepaRG (AID 2283475)
Outline: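 qRT-PCR of BCL2 transcript, normalized to three housekeeping genes (ACTB, GAPDH, POLR2A), after 48 h chemical exposure of HepaRG cells; concentrations top 100 uM with half-log dilutions, 0.5% DMSO vehicle, duplicates; changes up or down fitted relative to vehicle.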

Caspase-3 (Homo sapiens) = Caspase-3 (Homo sapiens) (UniProt P42574); assay: LTEA_HepaRG_CASP3: Life Technologies and Expression Analysis (LTEA) Assay for cysteine-aspartic acid protease (CASP3) using HepaRG (AID 2283477)
Chain of Caspase-3 (Homo sapiens) (P42574 whole entry, looked up): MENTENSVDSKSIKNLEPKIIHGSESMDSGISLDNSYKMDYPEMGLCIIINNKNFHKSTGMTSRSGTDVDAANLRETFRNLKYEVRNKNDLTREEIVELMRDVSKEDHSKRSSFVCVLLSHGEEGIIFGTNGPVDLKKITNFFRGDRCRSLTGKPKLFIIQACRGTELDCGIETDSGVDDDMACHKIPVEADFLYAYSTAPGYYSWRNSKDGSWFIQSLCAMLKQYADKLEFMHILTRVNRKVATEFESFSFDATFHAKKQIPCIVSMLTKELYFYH
Outline: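 Expression of CASP3 was quantified by TaqMan qRT-PCR against three housekeeping genes (ACTB, GAPDH, POLR2A), bidirectionally versus 0.5% DMSO. HepaRG cultures received compounds in duplicate, top 100 uM with half-log steps, for 48 h in serum-free induction medium.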

[8] = read-out: Bcl-2 (BID) gene, BID (gene 637); assay: LTEA_HepaRG_BID: Life Technologies and Expression Analysis (LTEA) Assay for Bcl-2 (BID) gene using HepaRG (AID 2283476)
Outline: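 Duplicate 48 h treatments of HepaRG cells in serum-free induction medium spanned 100 uM downward in half-log steps, 0.5% DMSO. Transcript change quantified by qRT-PCR against three housekeeping genes, fitted up or down versus DMSO.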

Measured: AC50

Chain of Apoptosis regulator Bcl-2 (Homo sapiens) (P10415 whole entry, looked up): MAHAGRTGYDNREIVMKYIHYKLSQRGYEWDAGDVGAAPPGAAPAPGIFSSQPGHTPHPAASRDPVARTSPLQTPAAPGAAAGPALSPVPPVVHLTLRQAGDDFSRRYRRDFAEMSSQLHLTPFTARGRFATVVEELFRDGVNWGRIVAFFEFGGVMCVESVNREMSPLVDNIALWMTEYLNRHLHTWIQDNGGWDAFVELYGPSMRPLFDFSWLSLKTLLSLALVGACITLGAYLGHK

CCCCCCC(=O)O
not listed: [8]
inactive: all other assays above

CCCCCCCCCCCCN1CCCC1=O
inactive: all assays above

CCN(CC)CCNc1ccc(CNC=O)c2sc3ccc(OC)cc3c(=O)c12
active: [4] 76.7 µM | [5] 11.5 µM | [6] 12.4 µM | Caspase-3 (Homo sapiens) 72.7 µM
not listed: [8]
inactive: all other assays above

CC(C)(C)c1cccc(C(C)(C)C)c1O
not listed: [8]
inactive: all other assays above

CCCCCCCC(=O)O
active: Caspase-3 (Homo sapiens) 12.5 µM
not listed: [8]
inactive: all other assays above

CC#C[C@]1(O)CC[C@H]2[C@@H]3CCC4=CC(=O)CCC4=C3[C@@H](c3ccc(N(C)C)cc3)C[C@@]21C
active: [1] 15.7 µM | [2] 25.4 µM | [3] 27.6 µM | [4] 80.6 µM | [5] 23.7 µM | [6] 29.7 µM | [7] 19 µM | Caspase-3 (Homo sapiens) 27.4 µM

CC1=C(/C=C/C(C)=C/C=C/C(C)=C/C(=O)O)C(C)(C)CCC1
active: [3] 20.4 µM | [5] 35.9 µM
not listed: [8]
inactive: all other assays above

Cc1cc(C)c(O)c(C)c1
not listed: [8]
inactive: all other assays above

OCCC(F)(F)C(F)(F)C(F)(F)C(F)(F)C(F)(F)C(F)(F)C(F)(F)C(F)(F)F
not listed: [8]
inactive: all other assays above

CN(C)C=O
not listed: [8]
inactive: all other assays above

C#C[C@]1(O)CC[C@H]2[C@@H]3CCC4=CC(=O)CC[C@@H]4[C@H]3CC[C@@]21C
active: [1] 10.1 µM | [4] 9.92 µM | [6] 9.92 µM
not listed: [8]
inactive: all other assays above

CC(=O)NC1(c2cccc(F)c2)CCN(CC[C@@]2(c3ccc(Cl)c(Cl)c3)CN(c3ccccc3)C(=O)CO2)CC1
active: [1] 19.6 µM | [5] 13.1 µM
not listed: [8]
inactive: all other assays above

CN1CCC[C@H]1c1cccnc1
not listed: [8]
inactive: all other assays above

C[C@@H]1C[C@H]2[C@@H]3CCC4=CC(=O)C=C[C@]4(C)[C@@]3(F)[C@@H](O)C[C@]2(C)[C@@]1(O)C(=O)COP(=O)(O)O
inactive: all assays above

CCCCC(CC)COC(=O)CCCCC(=O)OCc1ccccc1 (centres undefined)
not listed: [2] | [8]
inactive: all other assays above

OC1CCCCC1
not listed: [8]
inactive: all other assays above
